PubChem BioAssay (NCI)
This is part of a sample that, as a whole, favours compounds with a hit. Of some 83,000 tested, about 20% had one in any assay.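 Percent growth is the endpoint: 0 to 100 indicates growth inhibition (40 means 60% inhibition), 0 means no net growth, and negative values indicate cell death.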 Values without a mark were called inactive. Activity calls are given as the source filed them. How the source made its calls: active means growth percent below 10; inactive means the rest.

The molecules below were run on HL-60(TB) leukemia (assay: NCI-60 one-dose screen, 48 h (100 = growth as untreated, 0 = no growth, -100 = all killed)). Settings: 10 µM unless noted.

Q: How did the growth turn out when `O=C(NOC[C@H](O)CO)c1ccc(F)c(F)c1Nc1ccc(I)cc1F` was run?
A: The growth was 6.7% (active).

Q: For `COC(=O)c1ccc2c(c1)c1c(C)c3cnccc3c(C)c1n2C`, which growth is on record?
A: Its growth is -2.92% (active).

Q: `CCOC(=O)c1cnc2ccc(Br)cc2c1Nc1cccc(S(N)(=O)=O)c1` was tested. Which growth did it give?
A: The growth was 99.5%.

Q: With `CCCCCCCCCCCCCCCCCCOc1ccccc1CC(=O)OCC[N+](C)(C)C` as the molecule, how does the growth read?
A: Its growth is -38% (active).

Q: `COc1cccc(Cn2cc3c(c2)-c2oncc2CC3)c1` was tested. Which growth did it give?
A: The growth was 1.64% (active).

Q: Which growth does the source give for `CCCCCCCCCCCCCC[n+]1ccccc1` here?
A: Its growth is -70.3% (active).

Q: With `O=C1/C(=C/c2ccccc2)Oc2ccc(O)c(I)c21` as the molecule, how does the growth read?
A: The growth was 95.4%.

Q: With `O=C1/C(=C/c2ccccc2O)N=C2SCCCN12` as the molecule, how does the growth read?
A: Its growth is 108%.

Q: With `C[n+]1c2ccccc2c(Nc2ccc(NS(=O)(=O)CCCCN=C(N)N)cc2)c2ccc(N)cc21` as the molecule, how does the growth read?
A: Its growth is 16.7%.

Q: `C=C(CNCCO)[C@@H]1CC[C@]2(CO)CC[C@]3(C)[C@H](CC[C@@H]4[C@@]5(C)CCC(NCCc6ccc(O)cc6)C(C)(C)[C@@H]5CC[C@]43C)[C@@H]12` (stereo not given in full) was tested. Which growth did it give?
A: Its growth is -52.2% (active).

Q: Which growth does the source give for `Cc1c(Cl)cccc1NC(=O)c1sc2nc3c(cc2c1N)COCC3` here?
A: Its growth is 2.35% (active).

Q: For `COc1cnc2c(c1)C(=O)c1c-2n(CCCN2CCOCC2)c(=O)c2cc(F)ccc12`, which growth is on record?
A: Its growth is -10.2% (active).

Q: Which growth does the source give for `COc1ccc(-c2cc(-c3cccs3)n(N=O)c(=O)c2C#N)cc1` here?
A: Its growth is 94.7%.

Q: `COc1ccc2nc(SCC(=O)Nc3ccccc3C)[nH]c2c1` was tested. Which growth did it give?
A: The growth was 100%.

Q: With `CCCCCN1C=C/C(=C\C(=O)N2CCCc3ccccc32)c2ccccc21` as the molecule, how does the growth read?
A: Its growth is 54.8%.
